What was measured:
Assay in all cases: yeast three-hybrid, YBZ-1, SC-Leu-His + 0.5 mM 3-AT, 4 days
Details in all cases: tags: N-Gal4 AD-HA kept; label: inside an RPR1-promoter hybrid RNA with tandem MS2 sites; ssRNA
[1] = target: PUM1 PUF domain R5-RNA (Homo sapiens, UniProt Q14671 828-1176, C1007R;R1008N;Q1011A)
How it was run: (§1)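 Each repeat of the Pumilio-1 PUF domain was randomized at its three base-contacting residues, and these libraries were co-expressed from a centromeric plasmid with matching RNA elements in strain YBZ-1. After four days on SC-Leu (input) or SC-Leu-His + 0.5 mM 3-AT (selection), the repeat regions were PCR-amplified and Illumina-sequenced. The interaction score compares variant frequency between input and selection as a log change, computed in log2 with a pseudocount of 1 for absent variants.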

[2] = target: PUM1 PUF domain R5-RQE (Homo sapiens, UniProt Q14671 828-1176, C1007R;R1008Q;Q1011E)
How it was run: as §1

[3] = target: PUM1 PUF domain R5-SKR (Homo sapiens, UniProt Q14671 828-1176, C1007S;R1008K;Q1011R)
How it was run: as §1

[4] = target: PUM1 PUF domain R5-RNV (Homo sapiens, UniProt Q14671 828-1176, C1007R;R1008N;Q1011V)
How it was run: as §1

[5] = target: T1, PUM1 PUF domain R6-SFC (Homo sapiens, UniProt Q14671 828-1176, N1043S;Y1044F;Q1047C)
T1 sequence: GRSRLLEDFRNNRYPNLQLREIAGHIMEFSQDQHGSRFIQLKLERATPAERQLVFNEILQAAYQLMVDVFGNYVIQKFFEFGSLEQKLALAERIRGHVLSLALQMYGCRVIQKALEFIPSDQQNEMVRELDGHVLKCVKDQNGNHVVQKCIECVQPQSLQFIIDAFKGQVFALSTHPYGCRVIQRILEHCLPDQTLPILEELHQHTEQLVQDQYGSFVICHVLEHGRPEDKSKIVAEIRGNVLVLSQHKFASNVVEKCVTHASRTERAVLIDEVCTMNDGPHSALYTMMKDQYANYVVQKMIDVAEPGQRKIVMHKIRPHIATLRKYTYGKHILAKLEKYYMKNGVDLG
How it was run: as §1

[6] = target: PUM1 PUF domain R3-GCR (Homo sapiens, UniProt Q14671 828-1176, C935G;R936C;Q939R)
How it was run: as §1

[7] = target: PUM1 PUF domain R4-ANG (Homo sapiens, UniProt Q14671 828-1176, N971A;H972N;Q975G)
How it was run: as §1

[8] = target: PUM1 PUF domain R8-RHQ (Homo sapiens, UniProt Q14671 828-1176, N1122R;Y1123H)
How it was run: as §1

[9] = target: PUM1 PUF domain R5-AYY (Homo sapiens, UniProt Q14671 828-1176, C1007A;R1008Y;Q1011Y)
How it was run: as §1

[10] = target: PUM1 PUF domain R5-FNS (Homo sapiens, UniProt Q14671 828-1176, C1007F;R1008N;Q1011S)
How it was run: as §1

[11] = target: PUM1 PUF domain R5-DHG (Homo sapiens, UniProt Q14671 828-1176, C1007D;R1008H;Q1011G)
How it was run: as §1

[12] = target: PUM1 PUF domain R5-MHS (Homo sapiens, UniProt Q14671 828-1176, C1007M;R1008H;Q1011S)
How it was run: as §1

[13] = target: PUM1 PUF domain R1-RLN (Homo sapiens, UniProt Q14671 828-1176, S863R;R864L;Q867N)
How it was run: as §1

[14] = target: PUM1 PUF domain R1-KFM (Homo sapiens, UniProt Q14671 828-1176, S863K;R864F;Q867M)
How it was run: as §1

[15] = target: PUM1 PUF domain R1-SGD (Homo sapiens, UniProt Q14671 828-1176, R864G;Q867D)
How it was run: as §1

[16] = target: PUM1 PUF domain R4-GYV (Homo sapiens, UniProt Q14671 828-1176, N971G;H972Y;Q975V)
How it was run: as §1

[17] = target: PUM1 PUF domain R7-GNG (Homo sapiens, UniProt Q14671 828-1176, S1079G;E1083G)
How it was run: as §1

[18] = target: PUM1 PUF domain R3-RNG (Homo sapiens, UniProt Q14671 828-1176, C935R;R936N;Q939G)
How it was run: as §1

[19] = target: PUM1 PUF domain R3-RSA (Homo sapiens, UniProt Q14671 828-1176, C935R;R936S;Q939A)
How it was run: as §1

[20] = target: PUM1 PUF domain R3-FRT (Homo sapiens, UniProt Q14671 828-1176, C935F;Q939T)
How it was run: as §1

PUM1 PUF domain R5-MHS, sequence (Q14671 828-1176 C1007M/R1008H/Q1011S): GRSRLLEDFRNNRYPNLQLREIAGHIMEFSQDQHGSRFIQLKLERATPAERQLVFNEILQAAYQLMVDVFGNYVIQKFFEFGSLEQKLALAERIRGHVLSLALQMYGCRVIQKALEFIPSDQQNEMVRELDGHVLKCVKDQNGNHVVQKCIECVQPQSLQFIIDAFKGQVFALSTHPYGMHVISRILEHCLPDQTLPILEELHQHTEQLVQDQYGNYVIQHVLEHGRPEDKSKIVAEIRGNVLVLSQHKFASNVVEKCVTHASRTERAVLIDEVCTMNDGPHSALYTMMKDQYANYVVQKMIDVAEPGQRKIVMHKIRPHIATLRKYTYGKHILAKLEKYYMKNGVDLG
PUM1 PUF domain R5-RNV, sequence (Q14671 828-1176 C1007R/R1008N/Q1011V): as the sequence (Q14671 828-1176 C1007M/R1008H/Q1011S) above, with M180R, H181N, S184V counted along it
PUM1 PUF domain R1-RLN, sequence (Q14671 828-1176 S863R/R864L/Q867N): as the sequence (Q14671 828-1176 C1007M/R1008H/Q1011S) above, with S36R, R37L, Q40N, M180C, H181R, S184Q counted along it
PUM1 PUF domain R3-RSA, sequence (Q14671 828-1176 C935R/R936S/Q939A): as the sequence (Q14671 828-1176 C1007M/R1008H/Q1011S) above, with C108R, R109S, Q112A, M180C, H181R, S184Q counted along it
PUM1 PUF domain R1-KFM, sequence (Q14671 828-1176 S863K/R864F/Q867M): as the sequence (Q14671 828-1176 C1007M/R1008H/Q1011S) above, with S36K, R37F, Q40M, M180C, H181R, S184Q counted along it
PUM1 PUF domain R5-DHG, sequence (Q14671 828-1176 C1007D/R1008H/Q1011G): as the sequence (Q14671 828-1176 C1007M/R1008H/Q1011S) above, with M180D, S184G counted along it
PUM1 PUF domain R5-AYY, sequence (Q14671 828-1176 C1007A/R1008Y/Q1011Y): as the sequence (Q14671 828-1176 C1007M/R1008H/Q1011S) above, with M180A, H181Y, S184Y counted along it
PUM1 PUF domain R3-FRT, sequence (Q14671 828-1176 C935F/Q939T): as the sequence (Q14671 828-1176 C1007M/R1008H/Q1011S) above, with C108F, Q112T, M180C, H181R, S184Q counted along it
PUM1 PUF domain R7-GNG, sequence (Q14671 828-1176 S1079G/E1083G): as the sequence (Q14671 828-1176 C1007M/R1008H/Q1011S) above, with M180C, H181R, S184Q, S252G, E256G counted along it
PUM1 PUF domain R5-SKR, sequence (Q14671 828-1176 C1007S/R1008K/Q1011R): as the sequence (Q14671 828-1176 C1007M/R1008H/Q1011S) above, with M180S, H181K, S184R counted along it

## GGCUAGAACUAGUGGAUCCCCCGGCGCCCGGCGGCUCGAGCCCGGGUAAGUGUCAAUAGUCUGCAUGCCGCCGGGCGCCAUGCCUGCAGGUCGACUCUAGAAAACAUG
[1]
  binding signal: 2.56 log2 enrichment (interaction score)
[2]
  binding signal: 3.37 log2 enrichment (interaction score)
[3]
  binding signal: 5.88 log2 enrichment (interaction score)
[4]
  binding signal: 2.8 log2 enrichment (interaction score)

## GGCUAGAACUAGUGGAUCCCCCGGCGCCCGGCGGCUCGAGCCCGGGUAAGUGUAAAUAGUCUGCAUGCCGCCGGGCGCCAUGCCUGCAGGUCGACUCUAGAAAACAUG
[5]
  binding signal: 4.7 log2 enrichment (interaction score)
[6]
  binding signal: 0.62 log2 enrichment (interaction score)
[7]
  binding signal: 0.25 log2 enrichment (interaction score)
[8]
  binding signal: 3.7 log2 enrichment (interaction score)
[9]
  binding signal: 3.24 log2 enrichment (interaction score)

## GGCUAGAACUAGUGGAUCCCCCGGCGCCCGGCGGCUCGAGCCCGGGUAAGUGUUAAUAGUCUGCAUGCCGCCGGGCGCCAUGCCUGCAGGUCGACUCUAGAAAACAUG
[10]
  binding signal: 3.5 log2 enrichment (interaction score)
[1]
  binding signal: 2.33 log2 enrichment (interaction score)
[4]
  binding signal: 2.58 log2 enrichment (interaction score)
[11]
  binding signal: 4.67 log2 enrichment (interaction score)
[12]
  binding signal: 5.58 log2 enrichment (interaction score)

## GGCUAGAACUAGUGGAUCCCCCGGCGCCCGGCGGCUCGAGCCCGGGUAAGUGUAAAUUGUCUGCAUGCCGCCGGGCGCCAUGCCUGCAGGUCGACUCUAGAAAACAUG
[13]
  binding signal: 2.1 log2 enrichment (interaction score)

## GGCUAGAACUAGUGGAUCCCCCGGCGCCCGGCGGCUCGAGCCCGGGUAAGUGUAUAUAGUCUGCAUGCCGCCGGGCGCCAUGCCUGCAGGUCGACUCUAGAAAACAUG
[7]
  binding signal: 2.57 log2 enrichment (interaction score)

## GGCUAGAACUAGUGGAUCCCCCGGCGCCCGGCGGCUCGAGCCCGGGUAAGUGUAAAUCGUCUGCAUGCCGCCGGGCGCCAUGCCUGCAGGUCGACUCUAGAAAACAUG
[13]
  binding signal: 2.71 log2 enrichment (interaction score)
[14]
  binding signal: 4.3 log2 enrichment (interaction score)

## GGCUAGAACUAGUGGAUCCCCCGGCGCCCGGCGGCUCGAGCCCGGGUAAGUGUAAAUGGUCUGCAUGCCGCCGGGCGCCAUGCCUGCAGGUCGACUCUAGAAAACAUG
[15]
  binding signal: 5.76 log2 enrichment (interaction score)

## GGCUAGAACUAGUGGAUCCCCCGGCGCCCGGCGGCUCGAGCCCGGGUAAGUGUGAAUAGUCUGCAUGCCGCCGGGCGCCAUGCCUGCAGGUCGACUCUAGAAAACAUG
[12]
  binding signal: 2.4 log2 enrichment (interaction score)

## GGCUAGAACUAGUGGAUCCCCCGGCGCCCGGCGGCUCGAGCCCGGGUAAGUGUACAUAGUCUGCAUGCCGCCGGGCGCCAUGCCUGCAGGUCGACUCUAGAAAACAUG
[16]
  binding signal: 7.46 log2 enrichment (interaction score)
[7]
  binding signal: 3.65 log2 enrichment (interaction score)

## GGCUAGAACUAGUGGAUCCCCCGGCGCCCGGCGGCUCGAGCCCGGGUAAGUUUAAAUAGUCUGCAUGCCGCCGGGCGCCAUGCCUGCAGGUCGACUCUAGAAAACAUG
[17]
  binding signal: 5.55 log2 enrichment (interaction score)

## GGCUAGAACUAGUGGAUCCCCCGGCGCCCGGCGGCUCGAGCCCGGGUAAGUGUAAUUAGUCUGCAUGCCGCCGGGCGCCAUGCCUGCAGGUCGACUCUAGAAAACAUG
[6]
  binding signal: 2.22 log2 enrichment (interaction score)
[18]
  binding signal: 3.75 log2 enrichment (interaction score)
[19]
  binding signal: 3.54 log2 enrichment (interaction score)

## GGCUAGAACUAGUGGAUCCCCCGGCGCCCGGCGGCUCGAGCCCGGGUAAGUGUAAGUAGUCUGCAUGCCGCCGGGCGCCAUGCCUGCAGGUCGACUCUAGAAAACAUG
[6]
  binding signal: 3.87 log2 enrichment (interaction score)
[20]
  binding signal: 4.75 log2 enrichment (interaction score)

## GGCUAGAACUAGUGGAUCCCCCGGCGCCCGGCGGCUCGAGCCCGGGUAAGCGUAAAUAGUCUGCAUGCCGCCGGGCGCCAUGCCUGCAGGUCGACUCUAGAAAACAUG
[8]
  binding signal: 5.53 log2 enrichment (interaction score)

From publication PMC8384837, “Expanding the binding specificity for RNA recognition by a PUF domain”
